{
  "source": "paper doi:10.1101/2024.03.05.583629",
  "data": [
    {"biological_target": "pT7_6His-AlfaTag-HOXD13 (human, UniProt P35453 263-343)", "sequence (P35453 263-343)": "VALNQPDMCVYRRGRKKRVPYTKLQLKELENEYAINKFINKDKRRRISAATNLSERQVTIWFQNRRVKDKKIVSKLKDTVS", "assay": "PADIT-seq", "settings": "dsDNA, one strand shown", "units": {"binding signal": "log2FC"}, "values": [
      {"sequence": "CTCGAGGATATCAAGATCTGGCCTCGGCTACTGGGCGGGAACCTCTAGCTAGCCGACTCACTATAGGGATAATCGCCCTGAGCAAAGACC", "binding signal": "-1.09 ± 0.112"},
      {"sequence": "CTCGAGGATATCAAGATCTGGCCTCGGCTCAGTAAAAGGAACCTCTAGCTAGCCGACTCACTATAGGGATAATCGCCCTGAGCAAAGACC", "binding signal": "1.56 ± 0.0915"},
      {"sequence": "CTCGAGGATATCAAGATCTGGCCTCGGCTTTTTACCCGGAACCTCTAGCTAGCCGACTCACTATAGGGATAATCGCCCTGAGCAAAGACC", "binding signal": "-0.11 ± 0.103"},
      {"sequence": "CTCGAGGATATCAAGATCTGGCCTCGGCCGCCCAGCGGGAACCTCTAGCTAGCCGACTCACTATAGGGATAATCGCCCTGAGCAAAGACC", "binding signal": "-0.602 ± 0.194"},
      {"sequence": "CTCGAGGATATCAAGATCTGGCCTCGGCCGCCCAATTGGAACCTCTAGCTAGCCGACTCACTATAGGGATAATCGCCCTGAGCAAAGACC", "binding signal": "-0.555 ± 0.114"},
      {"sequence": "CTCGAGGATATCAAGATCTGGCCTCGGCTTTTTAGCGGGAACCTCTAGCTAGCCGACTCACTATAGGGATAATCGCCCTGAGCAAAGACC", "binding signal": "-0.0861 ± 0.121"},
      {"sequence": "CTCGAGGATATCAAGATCTGGCCTCGGCCCGATAAAAGGAACCTCTAGCTAGCCGACTCACTATAGGGATAATCGCCCTGAGCAAAGACC", "binding signal": "1.27 ± 0.0909"},
      {"sequence": "CTCGAGGATATCAAGATCTGGCCTCGGCTGGATAAAAGGAACCTCTAGCTAGCCGACTCACTATAGGGATAATCGCCCTGAGCAAAGACC", "binding signal": "-0.165 ± 0.087"},
      {"sequence": "CTCGAGGATATCAAGATCTGGCCTCGGCCACCTAAAAGGAACCTCTAGCTAGCCGACTCACTATAGGGATAATCGCCCTGAGCAAAGACC", "binding signal": "-0.327 ± 0.133"},
      {"sequence": "CTCGAGGATATCAAGATCTGGCCTCGGCTTTTTAAGTGGAACCTCTAGCTAGCCGACTCACTATAGGGATAATCGCCCTGAGCAAAGACC", "binding signal": "1.17 ± 0.094"},
      {"sequence": "CTCGAGGATATCAAGATCTGGCCTCGGCCGCCCATAGGGAACCTCTAGCTAGCCGACTCACTATAGGGATAATCGCCCTGAGCAAAGACC", "binding signal": "-0.685 ± 0.116"},
      {"sequence": "CTCGAGGATATCAAGATCTGGCCTCGGCATGGTAAAAGGAACCTCTAGCTAGCCGACTCACTATAGGGATAATCGCCCTGAGCAAAGACC", "binding signal": "1.03 ± 0.0704"},
      {"sequence": "CTCGAGGATATCAAGATCTGGCCTCGGCCGCCCAGGCGGAACCTCTAGCTAGCCGACTCACTATAGGGATAATCGCCCTGAGCAAAGACC", "binding signal": "-0.81 ± 0.134"},
      {"sequence": "CTCGAGGATATCAAGATCTGGCCTCGGCCTTTTAGCCGGAACCTCTAGCTAGCCGACTCACTATAGGGATAATCGCCCTGAGCAAAGACC", "binding signal": "-0.235 ± 0.0913"},
      {"sequence": "CTCGAGGATATCAAGATCTGGCCTCGGCCTTTTAGAAGGAACCTCTAGCTAGCCGACTCACTATAGGGATAATCGCCCTGAGCAAAGACC", "binding signal": "0.357 ± 0.088"},
      {"sequence": "CTCGAGGATATCAAGATCTGGCCTCGGCTTTTTACACGGAACCTCTAGCTAGCCGACTCACTATAGGGATAATCGCCCTGAGCAAAGACC", "binding signal": "2.25 ± 0.079"},
      {"sequence": "CTCGAGGATATCAAGATCTGGCCTCGGCTACGTAAAAGGAACCTCTAGCTAGCCGACTCACTATAGGGATAATCGCCCTGAGCAAAGACC", "binding signal": "0.743 ± 0.0961"},
      {"sequence": "CTCGAGGATATCAAGATCTGGCCTCGGCTTTTTAATGGGAACCTCTAGCTAGCCGACTCACTATAGGGATAATCGCCCTGAGCAAAGACC", "binding signal": "2.57 ± 0.0871"},
      {"sequence": "CTCGAGGATATCAAGATCTGGCCTCGGCTTTTTACTCGGAACCTCTAGCTAGCCGACTCACTATAGGGATAATCGCCCTGAGCAAAGACC", "binding signal": "0.725 ± 0.0977"},
      {"sequence": "CTCGAGGATATCAAGATCTGGCCTCGGCGTTTTATCTGGAACCTCTAGCTAGCCGACTCACTATAGGGATAATCGCCCTGAGCAAAGACC", "binding signal": "0.898 ± 0.106"},
      {"sequence": "CTCGAGGATATCAAGATCTGGCCTCGGCGGCCTAAAAGGAACCTCTAGCTAGCCGACTCACTATAGGGATAATCGCCCTGAGCAAAGACC", "binding signal": "-0.691 ± 0.105"},
      {"sequence": "CTCGAGGATATCAAGATCTGGCCTCGGCGTTTTACTCGGAACCTCTAGCTAGCCGACTCACTATAGGGATAATCGCCCTGAGCAAAGACC", "binding signal": "0.701 ± 0.0889"},
      {"sequence": "CTCGAGGATATCAAGATCTGGCCTCGGCTTTCCACGCGGAACCTCTAGCTAGCCGACTCACTATAGGGATAATCGCCCTGAGCAAAGACC", "binding signal": "-0.793 ± 0.11"},
      {"sequence": "CTCGAGGATATCAAGATCTGGCCTCGGCATTCTAAAAGGAACCTCTAGCTAGCCGACTCACTATAGGGATAATCGCCCTGAGCAAAGACC", "binding signal": "-0.358 ± 0.0968"},
      {"sequence": "CTCGAGGATATCAAGATCTGGCCTCGGCCTTTTAACCGGAACCTCTAGCTAGCCGACTCACTATAGGGATAATCGCCCTGAGCAAAGACC", "binding signal": "1.24 ± 0.0724"},
      {"sequence": "CTCGAGGATATCAAGATCTGGCCTCGGCCTTCTAAAAGGAACCTCTAGCTAGCCGACTCACTATAGGGATAATCGCCCTGAGCAAAGACC", "binding signal": "0.087 ± 0.127"}
    ]}
  ]
}
